In PubChem BioAssay one finds composite z-score, z-score and composite Z-score data, which are given here for 6 molecules.

Test [1] has as its system Human papillomavirus type 1a protein E7 (residues 44-93). Kind of test: small molecules binding HPV E7 44-93 – biochemical, small-molecule microarray, residues 44-93, 635 nm fluorescence, primary screen (AID 1108).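 Further: E7 fragment applied at 1 µg/mL in TBST for 1 h at 4 C; score combines spot fluorescence with its signal to noise ratio.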 To be noted: fluorescence 635 nm, higher = more signal.
Test [2] is described as follows: hepatitis C replication reporter changes, two-sided – Huh7 cells, luciferase reporter, HCV replication inhibitor project, primary screen (AID 1109).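 Further: huh7 hepatoma cells harbouring a luciferase neomycin HCV replicon reporter; luciferase luminescence as measure of HCV replicon replication; test concentration not given here.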 To be noted: Huh7 HCV replicon luciferase reporter, 48 h; higher = more signal. A general note: In a reporter assay the amount or activity of a reporter protein is the signal.
Test [3] deals with Left-right determination factor 2 (Homo sapiens) (UniProt O00292). Kind of test: small molecules binding LEFTY2 protein – biochemical, small-molecule microarray, 635 nm fluorescence scan, primary screen (AID 1110). To be noted: higher = more signal.
Chain of Left-right determination factor 2 (Homo sapiens) (O00292 whole entry, looked up): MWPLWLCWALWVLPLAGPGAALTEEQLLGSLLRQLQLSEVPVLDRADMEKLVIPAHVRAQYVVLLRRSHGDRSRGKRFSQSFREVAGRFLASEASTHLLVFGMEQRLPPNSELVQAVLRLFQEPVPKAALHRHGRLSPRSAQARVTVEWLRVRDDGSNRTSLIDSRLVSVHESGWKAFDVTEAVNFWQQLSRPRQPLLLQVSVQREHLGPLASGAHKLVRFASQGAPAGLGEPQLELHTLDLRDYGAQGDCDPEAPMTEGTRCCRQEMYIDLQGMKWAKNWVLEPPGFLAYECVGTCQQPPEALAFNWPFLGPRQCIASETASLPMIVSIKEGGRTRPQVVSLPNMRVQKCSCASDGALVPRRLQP
For test [4], the target named is Calmodulin-1 (Homo sapiens) (UniProt P0DP23). Kind of test: small molecules binding calmodulin-1 with EGTA – biochemical, small-molecule microarray, Cy5-labelled CALM1, profiling panel (AID 1111).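 Further: labelled calmodulin applied in Tris saline Tween buffer holding calcium plus EGTA and DTT.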 To be noted: Cy5-CALM1 binding fluorescence, higher = more signal.
The target is the same in test [5]. Kind of test: small molecules binding Ca-loaded calmodulin-1 – biochemical, small-molecule microarray, Cy5-labelled CALM1, plus calcium, artefact control for SMM control-protein annotation, profiling panel (AID 1112).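 Further: score merges spot fluorescence with signal to noise from triplicate slides.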 The following applies: Cy5-CALM1 binding fluorescence, higher = more signal.
The nature of test [6]: probe aWnt5a binding to arrayed compounds – biochemical, biotinylated probe, 635/667 nm fluorescence, primary screen (AID 1113).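 Further: score merges 667 nm fluorescence intensity with signal-to-noise per printed feature.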 To be noted: small-molecule microarray, higher = more signal.
Test [7] can be described thus: probe aShh binding to arrayed compounds – biochemical, biotinylated probe, 635/667 nm fluorescence, primary screen (AID 1114).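 Further: probe is biotin-labelled aShh protein from a stem cell growth factor screen; measures binding of labelled protein to compounds printed on the slide; score merges feature fluorescence at 667 nm with signal-to-noise.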 The following applies: small-molecule microarray, higher = more signal.
The nature of test [8]: probe aNog binding to arrayed compounds – biochemical, biotinylated probe, 635/667 nm fluorescence, primary screen (AID 1115).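 Further: probe is biotinylated aNog protein used at 0.15 µg/mL for 1 h at 4 C; z-score combines 667 nm fluorescence of each spot with its signal to noise.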 The following applies: small-molecule microarray, higher = more signal.
Test [9] concerns the target Torsin-1A-interacting protein 1 (Homo sapiens) (UniProt Q5JTV8). Kind of test: compound microarray binding of lysate hLAP1 – cell lysate, small-molecule microarray, COS7 lysate, 635/667 nm fluorescence, primary screen (AID 1116). The following applies: 635 nm fluorescence, higher = more signal.
In test [10] the target is Alpha-bungarotoxin (Bungarus multicinctus) (UniProt P60615). Kind of test: compounds binding labelled alpha-BTX control protein – biochemical, small-molecule microarray, Alexa647 label, 635/667 nm fluorescence, artefact control for SMM control protein annotation, profiling panel (AID 1117). To be noted: alpha-BTX-A647 binding fluorescence, higher = more signal.
Chain of Alpha-bungarotoxin (Bungarus multicinctus) (P60615 whole entry, looked up): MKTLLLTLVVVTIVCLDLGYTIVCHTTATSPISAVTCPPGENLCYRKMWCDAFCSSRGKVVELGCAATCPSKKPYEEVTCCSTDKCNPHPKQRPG
For another test, the target named is Albumin (Bos taurus) (UniProt P02769). Kind of test: compounds binding labelled BSA control protein – biochemical, small-molecule microarray, Alexa647 label, 635/667 nm fluorescence, artefact control for SMM control protein annotation, profiling panel (AID 1118).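 Further: score merges 667 nm emission intensity and signal-to-noise per printed compound spot.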 The following applies: BSA-A647 binding, fluorescence 635 nm, higher = more signal.
Chain of Albumin (Bos taurus) (P02769 whole entry, looked up): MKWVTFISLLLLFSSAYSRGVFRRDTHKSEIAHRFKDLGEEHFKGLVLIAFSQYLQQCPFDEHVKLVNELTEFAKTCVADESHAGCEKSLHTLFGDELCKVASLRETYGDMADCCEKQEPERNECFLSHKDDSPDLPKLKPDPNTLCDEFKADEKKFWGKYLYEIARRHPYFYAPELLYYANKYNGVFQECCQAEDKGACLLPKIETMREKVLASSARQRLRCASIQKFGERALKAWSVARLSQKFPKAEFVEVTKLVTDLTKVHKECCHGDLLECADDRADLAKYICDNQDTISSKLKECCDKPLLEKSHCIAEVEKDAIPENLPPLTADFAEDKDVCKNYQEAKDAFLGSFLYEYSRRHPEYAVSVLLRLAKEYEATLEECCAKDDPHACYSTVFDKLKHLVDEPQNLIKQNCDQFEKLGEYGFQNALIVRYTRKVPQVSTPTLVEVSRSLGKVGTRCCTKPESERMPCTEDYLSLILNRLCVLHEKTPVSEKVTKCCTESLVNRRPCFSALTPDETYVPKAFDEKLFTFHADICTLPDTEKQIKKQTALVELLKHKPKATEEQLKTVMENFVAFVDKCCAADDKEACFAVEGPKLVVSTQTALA
Test [11] is described as follows: probe aXIP binding to arrayed compounds – biochemical, NeuroSMM set, 635/667 nm fluorescence, primary screen (AID 1119).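 Further: probe is the protein aXip251-270 applied at 1 µg/mL to compound-printed slides; binding of probe to printed compounds measured as 667 nm fluorescence plus signal to noise.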 The following applies: small-molecule microarray, higher = more signal, called active from +8 up or from −8 down.
A short description of test [12]: probe aNOTCH3 binding on compound microarray – biochemical, small-molecule microarray, 635/667 nm fluorescence, primary screen (AID 1120).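 Further: probe is a biotin-tagged antibody raised against NOTCH3 rather than NOTCH3 protein; score merges spot fluorescence near 667 nm with spot signal to noise.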 To be noted: higher = more signal.
The nature of test [13]: probe aNOTCH2 binding on compound microarray – biochemical, small-molecule microarray, 635/667 nm fluorescence, primary screen (AID 1121).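 Further: score merges feature fluorescence read at 667 nm with its signal to noise.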 To be noted: higher = more signal.
The target of test [14] is Carbonic anhydrase 2 (Homo sapiens) (UniProt P00918). Kind of test: compounds binding carbonic anhydrase 2 – biochemical, small-molecule microarray, Alexa647-labelled CAII, profiling panel (AID 1122). To be noted: CAII-A647 binding fluorescence, higher = more signal.
Test [15] in a line: COS7 lysate on small-molecule microarray, probe aHis, 635 nm (AID 1123).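 Further: z-score combines 667nm fluorescence intensity with signal-to-noise per printed compound spot.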 To be noted: COS7 cell lysate, fluorescence, higher = more signal.
Test [16] can be described thus: probe aLAP1 signal on lysate-treated microarray – cell lysate, small-molecule microarray, COS7 lysate, primary screen (AID 1124).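 Further: lysate comes from COS7 cells expressing LAP1 and is applied at 0.3 µg/mL; score merges spot fluorescence near 667 nm with signal-to-noise over triplicate slides.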 To be noted: probe aLAP1, fluorescence, higher = more signal.
A further test deals with Sam68 (KHDRBS1). Kind of test: compounds binding KHDRBS1 protein – biochemical, small-molecule microarray, 635 nm fluorescence, primary screen (AID 1125).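 Further: score merges 667 nm channel intensity with signal to noise over triplicate slides.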 To be noted: higher = more signal.
Test [17] deals with Chordin-like protein 2 (CHRDL2). Kind of test: compounds binding chordin-like 2 – biochemical, small-molecule microarray, 635 nm fluorescence, primary screen (AID 1126).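 Further: printed compound slides probed with Chrdl2 protein at 4 µg/mL for 1 h at 4 C; score merges 667 nm emission intensity with signal to noise over three replicate slides.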 To be noted: fluorescence 635 nm, higher = more signal.
Test [18] addresses Concanavalin-A (Canavalia ensiformis) (UniProt P02866). Kind of test: compounds binding concanavalin A lectin – biochemical, small-molecule microarray, Alexa647 label, 635 nm, artefact control for SMM control protein annotation, primary screen (AID 1127).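 Further: z combines 667 nm emission intensity with signal-to-noise across three replicate slides.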 To be noted: ConA-A647 binding fluorescence, higher = more signal.

The source made the active and inactive calls.

Chain of Concanavalin-A (Canavalia ensiformis) (P02866 whole entry, looked up): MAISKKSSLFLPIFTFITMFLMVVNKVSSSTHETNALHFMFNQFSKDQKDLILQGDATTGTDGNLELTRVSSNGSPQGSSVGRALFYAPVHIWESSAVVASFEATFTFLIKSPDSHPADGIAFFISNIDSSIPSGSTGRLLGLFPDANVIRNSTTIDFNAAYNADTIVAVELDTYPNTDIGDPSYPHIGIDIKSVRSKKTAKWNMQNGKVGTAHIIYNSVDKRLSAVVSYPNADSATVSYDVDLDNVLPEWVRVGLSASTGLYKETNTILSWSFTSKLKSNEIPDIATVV
Chain of Torsin-1A-interacting protein 1 (Homo sapiens) (Q5JTV8 whole entry, looked up): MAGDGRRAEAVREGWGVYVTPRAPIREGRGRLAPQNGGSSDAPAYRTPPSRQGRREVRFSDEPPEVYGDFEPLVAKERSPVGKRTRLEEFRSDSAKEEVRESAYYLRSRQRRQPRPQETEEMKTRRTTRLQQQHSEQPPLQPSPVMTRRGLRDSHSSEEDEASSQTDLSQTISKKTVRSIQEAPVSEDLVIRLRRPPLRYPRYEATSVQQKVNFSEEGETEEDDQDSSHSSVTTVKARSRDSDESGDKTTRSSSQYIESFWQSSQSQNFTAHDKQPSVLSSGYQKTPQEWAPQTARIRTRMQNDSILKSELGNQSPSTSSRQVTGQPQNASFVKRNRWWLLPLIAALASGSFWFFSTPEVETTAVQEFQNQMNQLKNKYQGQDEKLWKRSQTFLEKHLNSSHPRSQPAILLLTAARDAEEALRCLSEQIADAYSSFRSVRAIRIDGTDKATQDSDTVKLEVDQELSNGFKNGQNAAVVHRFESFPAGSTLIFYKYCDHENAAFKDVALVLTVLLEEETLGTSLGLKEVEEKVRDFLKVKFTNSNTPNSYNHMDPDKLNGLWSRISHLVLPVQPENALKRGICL

Consider `CCc1cc2c(nc1CC)CCN(CCC(C)=NOC(C)CN1CCCCc3nc(C)c(C)cc31)C2` (stereo not given), for which the composite z-score is 1.38 in test [1]; 0.772 in test [3]; 0.499 in [4]; 0.455 in [5]; -0.0735 in test [6]; 0.0639 in test [7]. The composite z-score was -0.1 in test [8]; 0.272 in test [9]; 0.946 in test [10]; 0.0846 with Albumin (Bos taurus); 0.0696 in [12]; -0.0194 in test [13]. Further, the composite z-score in [14] stood at 0.467; in [15] it was 1.64; in [16] it was 0.304; with Sam68 (KHDRBS1) it was 1.28; in test [17], 0.911; in test [18], 1.17. Besides, the z-score in test [2] is -4.08. Moreover, the composite Z-score in test [11] is 0.73 (inactive).

Take `COC(=O)CC=C[C@@H](C)[C@@H](C=NOC(C)CN1CCCCc2nc(C)c(C)cc21)NS(=O)(=O)c1ccc(C)cc1` (stereo not given in full): the composite z-score was 0.241 in [1]; 0.614 in test [3]; -0.344 in [4]; -1.27 in test [5]; -0.158 in [6]; 0.0144 in test [7]. For the same molecule, the composite z-score was 0.0567 in test [8]; 0.0017 in test [9]; 0.363 in [10]; -0.636 with Albumin (Bos taurus); 0.0949 in test [12]; -0.19 in test [13]. In addition, the composite z-score is -0.277 in test [14]; -0.065 in test [15]; 0.0618 in test [16]; 0.0692 in the test with Sam68 (KHDRBS1); 1.17 in test [17]; -0.135 in test [18]. The molecule further showed a z-score in [2] of 0.0814. Moreover, in [11], the composite Z-score was -0.292 (inactive).

As to `CC(C)[C@@H](OCc1ccccc1)[C@H](C)C=NO[C@H](C)c1cn([C@@H]2COC[C@H]2O)nn1`, the composite z-score in [1] is 1.27; in test [3] it was 0.542; in test [4] it was -0.219; in [5] it was -0.407; in [6], -0.0832; in [7] it was -0.206. For the same molecule, the composite z-score in test [8] is -0.198; in test [9], 0.296; in [10] it was 0.586; with Albumin (Bos taurus) it was 0.378; in [12] it was 0.307; in test [13] it was -0.156. Besides, the composite z-score in [14] was -0.133; in [15], 0.811; in test [16], 0.388; in the test on Sam68 (KHDRBS1), 1.3; in [17] it was 0.0507; in test [18] it was 0.584. The z-score in test [2] was -1.16. In addition, in test [11], the composite Z-score was -0.0641 (inactive).

In the case of `COc1ccc(COC(=O)NN=C2C[C@@H](O)[C@@H](O)[C@@H]3[C@@H]4C(=O)N(Cc5ccc6c(c5)OCO6)C(=O)[C@@H]4CC[C@H]23)cc1`, the composite z-score in [1] is -0.433; in test [3] it was -0.34; in test [4], -0.704; in test [5] it was -0.276; in test [6], 0.0438; in test [7] it was 0.0121. The composite z-score is 0.788 in test [8]; 0.0406 in [9]; 0.164 in test [10]; 0.252 with Albumin (Bos taurus); 0.0534 in test [12]; -0.0523 in test [13]. Further, the composite z-score in [14] was -0.32; in test [15] it was 0.352; in test [16] it was -0.257; in the test on Sam68 (KHDRBS1), -0.319; in test [17], -0.486; in test [18] it was -1.15. Besides, the z-score in [2] was -0.191. Further, the composite Z-score in test [11] is 0.0467 (inactive).

Regarding `CC(CCN1CCCCc2nc(C)c(C)cc21)=NO[C@@H](C)c1cc(-c2c(C)cc(C)cc2C)no1`, the composite z-score is -0.384 in test [1]; -0.747 in test [3]; -0.901 in [4]; -0.891 in test [5]; -0.152 in test [6]; -0.221 in test [7]. Also, the composite z-score in test [8] is -0.298; in test [9], 0.0623; in test [10], -0.664; with Albumin (Bos taurus), 0.335; in test [12] it was -0.231; in test [13], -0.0904. The composite z-score in test [14] was -0.079; in [15], -0.257; in [16], 0.197; in the test with Sam68 (KHDRBS1), -1.33; in [17], -0.734; in test [18] it was -1.84. Also, the z-score in test [2] is -1.56. Moreover, in test [11], the composite Z-score is -0.0861 (inactive).

Regarding `COC(=O)[C@H](C)NC(=O)CCC1CC(OC(=O)NCc2cccc3ccccc23)CC2(CCCC(COC(=O)NCCOc3ccccc3)O2)O1` (stereo not given in full), the composite z-score in test [1] was 1.33; in test [3] it was 0.43; in test [4] it was 1.33; in test [5], -0.232; in test [6], -0.251; in [7], -0.138. Besides, the composite z-score in [8] is -0.559; in test [9], 0.347; in test [10], 0.862; with Albumin (Bos taurus), 0.445; in [12] it was -0.0694; in [13], -0.161. The composite z-score is 0.295 in [14]; 1.17 in test [15]; 0.106 in test [16]; 1.23 in the test on Sam68 (KHDRBS1); -0.254 in test [17]; 1.09 in [18]. Moreover, the z-score in test [2] was -0.682. In addition, the composite Z-score in [11] is -0.0662 (inactive).
